# Assay outcomes (PubChem)
# HPGD block – blocks human HPGD enzyme activity; P15428; 150,000 tested, 4.3% active; purified HPGD, NADH fluorescence kinetic, PGE2 substrate; Potency, µM, actives largely listed as inhibitors; AID 894
#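 20 nM HPGD preincubated 15 min at room temperature with compound in 50 mM Tris-HCl pH 8, 0.01% Tween 20. Started with 1 mM NAD+ and 30 uM prostaglandin E2; NADH fluorescence (360/450 nm) read 5 times over 30-s intervals, last minus first.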
# PNC inhibitor – blocks assembly of the perinucleolar compartment | AID 2417 | activity change (PNC), negative = inhibition, % at 10 µM | PC3M PTB-GFP, PNC prevalence imaging, 16 h; hits give low values | 140,000 tested, 3.1% active;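 active = readout at or below -70, meaning at least 70% loss of cells showing the perinucleolar compartment, a nuclear body marking cancer cells; inconclusive = readout between -30 and a set limit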
#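 PC3M cells stably expressing PTB-GFP, 750–1000 cells/well, treated 16 h at 37 °C with compound (23 nl of library stock), in duplicate. After paraformaldehyde fixation and Hoechst stain, imaged at 20x; PNC prevalence scored by image analysis.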
# ALDH1A1 inh – ALDH1A1 (human) enzyme inhibition | AID 1030 | 220,000 tested, 7.3% active | Purified ALDH1A1, NADH fluorescence, propionaldehyde substrate | Potency, µM (top dose mostly 75.3 µM), hits mostly inhibitors
# Target sequence (P00352 whole entry, looked up): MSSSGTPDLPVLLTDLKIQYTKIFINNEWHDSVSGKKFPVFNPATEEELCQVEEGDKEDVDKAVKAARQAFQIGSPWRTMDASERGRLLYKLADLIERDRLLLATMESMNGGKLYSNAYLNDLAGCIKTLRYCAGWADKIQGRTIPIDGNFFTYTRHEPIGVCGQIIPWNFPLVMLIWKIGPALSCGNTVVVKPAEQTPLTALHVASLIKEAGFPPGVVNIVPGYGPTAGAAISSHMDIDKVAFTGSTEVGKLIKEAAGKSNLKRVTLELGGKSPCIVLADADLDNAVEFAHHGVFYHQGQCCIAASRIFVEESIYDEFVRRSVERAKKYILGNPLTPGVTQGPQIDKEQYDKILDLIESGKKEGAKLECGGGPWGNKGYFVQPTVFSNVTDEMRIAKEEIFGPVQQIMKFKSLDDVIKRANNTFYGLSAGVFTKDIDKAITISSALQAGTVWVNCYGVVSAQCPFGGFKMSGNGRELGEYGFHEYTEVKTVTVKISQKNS
# A number is an active result; i = inactive; ? = inconclusive; nt = no result given; [ ] = another dose, or the depositor's remark. Rows were chosen to be rich in hits. Some 11% of all compounds tested hit in one or more screens of this group. Unless noted, calls follow the shape of the dose curve; as a rule, active = well fitted inhibition curve with a large enough effect (not every such curve was filed as active); inconclusive = small, poorly fitted or top-dose-only effect, or another doubt; inactive = no such curve, though single readings can be large or run the other way.
SMILES,HPGD block,PNC inhibitor,ALDH1A1 inh
CCC1C/C(=C/c2ccco2)C(=O)/C(=C/c2ccco2)C1 (stereo unspecified),i,-119.3,?
O=S(=O)(c1ccccc1F)N1CCN(CC(O)c2ccccc2)CC1 (stereo unspecified),nt,nt,i
Cc1c(C(=O)N2CCc3ccccc32)cnn1C,i,?,i
S=c1[nH]nc(-c2cc(-c3ccccc3)n[nH]2)n1/N=C/c1cccc(Cl)c1,nt,nt,i
COc1ccc(NC2=CC(c3cccc(OC)c3)N(c3ccc(OC)cc3)C2=O)cc1 (stereo unspecified),?,i,25µM
COc1ccc2c(c1)C1=C(CC2)C(c2ccc(C)cc2)NC(=S)N1 (stereo unspecified),nt,nt,0.398µM
COC(=O)c1sc(NC(=O)c2ccc(C)o2)nc1C,?,i,i
CC(C)C[C@H](NC(=O)N1CCCCCC1)C(=O)N[C@H](Cc1cn(C)c2ccccc12)C(=O)N[C@H](Cc1ccccn1)C(=O)O,i,nt,i
Cc1sc2nc(SCC(=O)N3CCN(CCO)CC3)n(-c3ccccc3)c(=O)c2c1C,i,i,?
COc1cc(NC(=S)NCCN2CCOCC2)cc(OC)c1,i,i,i
Nc1ccc(C23CC4CC(CC(CO)(C4)C2)C3)cc1,i,i,11.2µM
Clc1ccc(-c2csc(NNC3=NCCCCC3)n2)cc1,?,i,?
N#Cc1ccc(CN2CCC3(CC2)CCN(C(=O)c2cnccn2)CC3)cc1,i,nt,i
N#C/C(=C/c1ccc(N2CCCCC2)o1)C(=O)Nc1ccc(Cl)cc1,i,-123,i
COc1ccccc1CNc1ccnc(-c2ccc3c(c2)OCO3)n1,i,nt,i
O=C(COC(=O)c1ccccc1NS(=O)(=O)c1cc([N+](=O)[O-])ccc1Cl)c1ccccc1,nt,nt,i
Cc1ccc(-c2noc(C3CCN(S(=O)(=O)c4ccc5c(c4)OCCO5)CC3)n2)o1,i,i,28.2µM
CCCCn1c(O)c(N=NC(=O)c2ccco2)c2ccccc21,i,i,i
COc1ccc(N/C=C2/CCCCC2=O)cc1,25µM,i,11µM
Nc1ccc(N2CCCCCC2)cc1,i,?,7.9µM
O=C(COC(=O)c1cc(-c2ccco2)nc2ccccc12)NCc1ccc2c(c1)OCO2,?,-100,?
C=C(C)CNCCN,i,nt,i[13.5 µM]
O=C(CN1CCN(C/C=C/c2ccccc2)CC1)NC(=O)NC1CCCCC1,nt,nt,i
COc1cc(-c2nn3c(COc4ccccc4)nnc3s2)cc(OC)c1OC,?,i,?
CC(=O)c1ccc(OCC(=O)c2ccc(-c3ccccc3)cc2)cc1,i,-87,i
SMILES,HPGD block,PNC inhibitor,ALDH1A1 inh
COCCNC(=O)/C(C#N)=C/c1cccc(NC(=O)c2ccccc2Cl)c1,?,i,16µM
Cc1ccccc1C(=O)NC(=S)NCc1cccnc1,nt,nt,i
COc1ccccc1C(=O)Nc1ccc(C(=O)O)cc1,i,i,i
CCOC(=O)N1CCN(CC(=O)N2CCC(C(N)=O)CC2)CC1,nt,nt,i
O=C(O)CNC(=O)/C(=C/c1ccco1)NC(=O)/C=C/c1ccccc1,i,i,i
O=c1[nH]c(Cc2ccc(F)cc2)nc2scc(-c3ccc(F)cc3)c12,22.4µM,i,31.6µM
CCOC(=O)CCc1c(C)nc(SCCCn2c(=O)[nH]c3ccccc32)c(C#N)c1C,15.8µM,i,31.6µM
CC(=O)Nc1ccc(Cl)cc1C1COC(=O)C1=N (stereo unspecified),i,i,i
CC(=O)C1=C(C)NC(SCC(N)=O)=C(C#N)C1CC(C)C (stereo unspecified),nt,nt,i
CC(=O)N1c2c(cc(Br)cc2S(=O)(=O)N2CCN(C(=O)c3ccco3)CC2)CC1C (stereo unspecified),14µM,-100,i
Cc1cc(C2=NNC(=NC3CC3)SC2)c(C)n1-c1ccccc1,i,i,3.5µM
CN=C(NC1CCCCC1)c1ccc(Cl)cc1,i,-103,i
O=C(N1CCCCC1)N1CCN(c2ccc(Cl)cc2)CC1,?,i,7.9µM
COCCCNC(=S)NC1CCCCC1,i,?,i
CCOC(=O)N1CCN(C(=O)c2ccc3c(=O)n(-c4ccc(OC)cc4OC)c(=S)[nH]c3c2)CC1,i,i,i
C/C(=N/NC(=O)CNc1ccc(C)cc1)c1ccc(Br)s1,i,i,14µM
N#Cc1c(NC(=O)c2nc3ncccn3n2)sc2c1CCCCC2,i,?,?
CCOC(=O)CNC(=O)O[C@@H]1C(=O)c2cc(Br)ccc2O[C@H]1c1cccc(OC)c1,i,nt,i
Nc1nc2ccccc2n1C(=O)c1ccccc1,nt,nt,i
COc1ccc(CCCc2n[nH]c(=S)n2C)cc1C,nt,nt,i
COC(=O)c1ccc(COC(=O)c2ccc(CO)cc2)o1,?,i,i
Cc1ccc(/C=N/NC(=O)c2cc(C3CC3)nc3ccccc23)o1,i,-108,i
COc1ccc(NC(=O)CC2C(=O)N(C)C(=S)N2CCc2ccccc2F)cc1 (stereo unspecified),nt,nt,4µM
COc1cccc(CC(=S)N2CCOCC2)c1,i,?,i
Cc1ccc(C(=O)N2CCSCC2)cc1,0.28µM,i,i
SMILES,HPGD block,PNC inhibitor,ALDH1A1 inh
COC(=O)c1sccc1NC(=O)CSc1cccc(Cl)c1Cl,i,i,i
COc1ccc2c(c1)C(=O)[C@@H](OC(=O)NS(=O)(=O)c1ccc(F)cc1)[C@H](c1ccc(OC)c(Br)c1)O2,i,nt,i
COC(=O)c1ccccc1Nc1cc(C)nc2nc(C)nn12,1µM,i,i
COc1ccc(NC(=O)c2sc3nc(Cc4ccccc4)cc(C(F)(F)F)c3c2N)cc1OC,i,i,i
Cn1c(=O)c2[nH]c(CCCCC(=O)O)nc2n(C)c1=O,i,nt,?
CC1CCC(C(C)C)[C@H](O)C1 (stereo partly specified),i,nt,i
CCCCNC(=S)Nc1ccc(OC)nc1,nt,nt,i
O=C(CCNC(=O)c1ccc(Cl)cc1)Nc1c(F)c(F)cc(F)c1F,i,i,i
CC(=O)OCC1OC(c2cc(C)cc(C)c2)C=CC1OC(C)=O (stereo unspecified),nt,nt,i[13.5 µM]
Cc1nnc(NC(=O)CSc2nnc(Cc3cccn3C)n2C)s1,i,-95,22µM
CC1Oc2ccccc2N(CC(=O)c2ccc(F)cc2)C1=O (stereo unspecified),nt,nt,i
COc1ccc(C(c2nnnn2Cc2ccccc2)N2CCN(c3ccccc3)CC2)cc1 (stereo unspecified),i,i,i
C=CCOc1cccc(C(=O)N2CCCC(CNS(=O)(=O)c3cccs3)C2)c1 (stereo unspecified),nt,nt,i
Cc1ccc(CNS(=O)(=O)c2ccc3c(c2)CCN3C(=O)CCCC(=O)O)cc1,nt,nt,i
Nc1cccc(-n2cccc2)c1,nt,nt,i
O=C(c1ccc(Br)o1)N1CCN(Cc2ccc3c(c2)OCO3)CC1,i,?,?
CCN(CC)S(=O)(=O)c1ccc(/C=C/C(=O)Nc2ccc(Br)cc2F)cc1,i,i,?
CC(=O)N1[C@H](Cc2ccccc2)C=C[C@]1(C)C(=O)NCc1cc(F)cc(C(F)(F)F)c1,i,nt,i
COc1ccc(/C=C2\SC(=O)N(CCNC(=O)Cc3coc4cc(OC)ccc34)C2=O)cc1,i,i,i
O=C(O)CCN=C1CCCc2ccccc2N1,i,i,31.6µM
O=C(CCn1ccnc1)Nc1ccc2ccccc2c1,nt,nt,i
O=C(Cc1coc2ccc3ccccc3c12)Nc1nccs1,?,-107.4,i
